Measurements published in PubChem BioAssay (NCI).
About 83,000 compounds went through this panel and 20% of them were active in at least one assay; those are over-represented in the sample as a whole.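 For each line, cells grew in 96-well plates with the test compound present at a single concentration for 48 hours.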 Unmarked numbers belong to inactive results. Calls of active or inactive are those of the source. How the source made its calls: active means growth percent below 10; inactive means the rest.

How the values were obtained:
Assay in all cases: NCI-60 one-dose screen, 48 h (100 = growth as untreated, 0 = no growth, -100 = all killed)
Settings in all cases: 10 µM unless noted
NCI-H23 lung = system: NCI-H23 lung
NCI-H226 lung = system: NCI-H226 lung
NCI-H322M lung = system: NCI-H322M lung
HOP-62 NSCLC = system: HOP-62 NSCLC
NCI-H460 lung = system: NCI-H460 lung
HOP-92 NSCLC = system: HOP-92 NSCLC
NCI-H522 lung = system: NCI-H522 lung
A549/ATCC NSCLC = system: A549/ATCC NSCLC
786-0 renal = system: 786-0 renal
COLO 205 colon = system: COLO 205 colon
DU-145 prostate = system: DU-145 prostate
K-562 leukemia = system: K-562 leukemia
MALME-3M melanoma = system: MALME-3M melanoma
MDA-MB-231 breast = system: MDA-MB-231 breast
SF-268 CNS = system: SF-268 CNS
SF-539 CNS = system: SF-539 CNS
UACC-257 melanoma = system: UACC-257 melanoma
M14 melanoma = system: M14 melanoma
RXF 393 renal = system: RXF 393 renal
SF-295 CNS = system: SF-295 CNS

O=C(O)C(O)C(O)C(=O)O.[NH-]C1CCCCC1[NH-].[Pt+2] (configuration not stated)
growth (NCI-H23 lung): 107%
growth (NCI-H226 lung): 102%
growth (NCI-H322M lung): 117%
growth (HOP-62 NSCLC): 98.8%
growth (NCI-H460 lung): 103%
growth (HOP-92 NSCLC): 100%
growth (NCI-H522 lung): 93.5%
growth (A549/ATCC NSCLC): 111%
growth (786-0 renal): 99.9%
growth (COLO 205 colon): 106%
growth (DU-145 prostate): 107%
growth (K-562 leukemia): 105%
growth (MALME-3M melanoma): 127%
growth (MDA-MB-231 breast): 98.7%
growth (SF-268 CNS): 104%
growth (SF-539 CNS): 105%
growth (UACC-257 melanoma): 122%
growth (M14 melanoma): 103%

O=[N+]([O-])c1cccc(C2CC(c3ccccc3)=Nc3ccccc3S2)c1 (configuration not stated)
growth (NCI-H23 lung): 87.9%
growth (NCI-H226 lung): 96.6%
growth (NCI-H322M lung): 99.6%
growth (HOP-62 NSCLC): 98.5%
growth (NCI-H460 lung): 106%
growth (HOP-92 NSCLC): 91.1%
growth (NCI-H522 lung): 76.7%
growth (A549/ATCC NSCLC): 88.6%
growth (786-0 renal): 97.1%
growth (COLO 205 colon): 98.9%
growth (DU-145 prostate): 89.6%
growth (K-562 leukemia): 12.2%
growth (MALME-3M melanoma): 89.3%
growth (MDA-MB-231 breast): 97.3%
growth (SF-268 CNS): 91.4%
growth (SF-539 CNS): 108%
growth (UACC-257 melanoma): 99.6%
growth (M14 melanoma): 102%

O=[N+]([O-])c1c(F)cccc1Nc1cccc(F)c1
growth (NCI-H23 lung): 104%
growth (NCI-H226 lung): 94.7%
growth (NCI-H322M lung): 108%
growth (HOP-62 NSCLC): 102%
growth (NCI-H460 lung): 107%
growth (HOP-92 NSCLC): 94.6%
growth (NCI-H522 lung): 92%
growth (A549/ATCC NSCLC): 106%
growth (786-0 renal): 93.9%
growth (COLO 205 colon): 121%
growth (DU-145 prostate): 108%
growth (K-562 leukemia): 95.4%
growth (RXF 393 renal): 102%
growth (SF-268 CNS): 105%
growth (SF-295 CNS): 87%
growth (SF-539 CNS): 102%
growth (UACC-257 melanoma): 93.2%
growth (M14 melanoma): 103%

Cc1cc2c(cc1C)NC1=C(N2)OC(c2c3ccccc3cc3ccccc23)C1=O (configuration not stated)
growth (NCI-H23 lung): 15.2%
growth (NCI-H226 lung): 52%
growth (NCI-H322M lung): 45.9%
growth (HOP-62 NSCLC): 31.9%
growth (NCI-H460 lung): 2.12% (active)
growth (HOP-92 NSCLC): 71.9%
growth (NCI-H522 lung): -5.18% (active)
growth (A549/ATCC NSCLC): 26.7%
growth (786-0 renal): 29.9%
growth (COLO 205 colon): -40.7% (active)
growth (DU-145 prostate): 16.7%
growth (K-562 leukemia): 9.62% (active)
growth (MALME-3M melanoma): 13.9%
growth (RXF 393 renal): 24.2%
growth (SF-268 CNS): 39.3%
growth (SF-295 CNS): -1.93% (active)
growth (SF-539 CNS): -21.9% (active)
growth (UACC-257 melanoma): 65.5%
growth (M14 melanoma): 10%

O=C(/C=C/c1ccc(B(O)O)cc1)/C=C/c1ccc(B(O)O)cc1
growth (NCI-H23 lung): 62.4%
growth (NCI-H226 lung): 78.1%
growth (NCI-H322M lung): 80.9%
growth (HOP-62 NSCLC): 105%
growth (NCI-H460 lung): 57.5%
growth (HOP-92 NSCLC): 82.6%
growth (NCI-H522 lung): 72.4%
growth (A549/ATCC NSCLC): 41.4%
growth (786-0 renal): -72.5% (active)
growth (COLO 205 colon): 36.8%
growth (DU-145 prostate): 64.4%
growth (K-562 leukemia): 12.9%
growth (MDA-MB-231 breast): 38.6%
growth (RXF 393 renal): 10.2%
growth (SF-268 CNS): 59.2%
growth (SF-295 CNS): 89.8%
growth (SF-539 CNS): 21.6%
growth (UACC-257 melanoma): 51.9%
growth (M14 melanoma): 20.5%

CCN(CC)CC(C)(C)C(=O)/C=C/c1ccccc1
growth (NCI-H23 lung): 62.1%
growth (NCI-H226 lung): 63.5%
growth (NCI-H322M lung): 67.7%
growth (HOP-62 NSCLC): 90.6%
growth (NCI-H460 lung): 32.3%
growth (HOP-92 NSCLC): 34.7%
growth (NCI-H522 lung): 60.6%
growth (A549/ATCC NSCLC): 80.3%
growth (786-0 renal): 60%
growth (COLO 205 colon): 53.4%
growth (DU-145 prostate): 8.96% (active)
growth (K-562 leukemia): 6.77% (active)
growth (MALME-3M melanoma): 37.4%
growth (RXF 393 renal): 30.3%
growth (SF-268 CNS): 91.3%
growth (SF-295 CNS): 87.6%
growth (SF-539 CNS): 28.8%
growth (UACC-257 melanoma): 65.9%
growth (M14 melanoma): 31.9%

COc1cccc(/C=C2/C(=O)N(Cc3ccco3)SC2=S)c1OC
growth (NCI-H23 lung): 108%
growth (NCI-H226 lung): 101%
growth (NCI-H322M lung): 98.7%
growth (HOP-62 NSCLC): 105%
growth (NCI-H460 lung): 102%
growth (HOP-92 NSCLC): 93%
growth (NCI-H522 lung): 83.7%
growth (A549/ATCC NSCLC): 100%
growth (786-0 renal): 101%
growth (COLO 205 colon): 111%
growth (DU-145 prostate): 102%
growth (K-562 leukemia): 51.2%
growth (MALME-3M melanoma): 98.8%
growth (MDA-MB-231 breast): 100%
growth (SF-268 CNS): 99%
growth (SF-539 CNS): 102%
growth (UACC-257 melanoma): 89.6%
growth (M14 melanoma): 105%

Oc1cccc(Nc2nccc(-c3ccc4ccccc4c3)n2)c1
growth (NCI-H23 lung): 33.2%
growth (NCI-H226 lung): 70.8%
growth (NCI-H322M lung): 46%
growth (HOP-62 NSCLC): 27.2%
growth (NCI-H460 lung): 16.1%
growth (HOP-92 NSCLC): 63.5%
growth (NCI-H522 lung): 15.6%
growth (A549/ATCC NSCLC): 30.7%
growth (786-0 renal): 30.1%
growth (COLO 205 colon): 84.7%
growth (DU-145 prostate): 27.3%
growth (MALME-3M melanoma): 68%
growth (MDA-MB-231 breast): 37.2%
growth (RXF 393 renal): 37.8%
growth (SF-268 CNS): 47.3%
growth (SF-295 CNS): 25.2%
growth (SF-539 CNS): 11%
growth (UACC-257 melanoma): 47.3%
growth (M14 melanoma): 8.25% (active)

O=C1C(Cl)=C(Cl)C(=O)c2c1nc1n2CCCC1
growth (NCI-H23 lung): 74.3%
growth (NCI-H226 lung): 109%
growth (NCI-H322M lung): 52.7%
growth (HOP-62 NSCLC): 97.1%
growth (NCI-H460 lung): 39.9%
growth (HOP-92 NSCLC): 102%
growth (NCI-H522 lung): 85.2%
growth (A549/ATCC NSCLC): 98.4%
growth (786-0 renal): 94.7%
growth (COLO 205 colon): 5.79% (active)
growth (DU-145 prostate): 96.9%
growth (MALME-3M melanoma): 73.2%
growth (MDA-MB-231 breast): 96.2%
growth (RXF 393 renal): 99.5%
growth (SF-268 CNS): 95.9%
growth (SF-295 CNS): 100%
growth (SF-539 CNS): 99.9%
growth (UACC-257 melanoma): 96%
growth (M14 melanoma): 105%
